# Numbering of substitutions follows the chain as printed. In all, about 24,000 sequences were measured (“enrichment r”: median about 0.99, highest 2% from about 3.7 on). This excerpt belongs to a sample that is enriched for the highest values.
# T1: UNK ZnF1-3 (human, UniProt Q9C0B0 31-174)
# T1 sequence: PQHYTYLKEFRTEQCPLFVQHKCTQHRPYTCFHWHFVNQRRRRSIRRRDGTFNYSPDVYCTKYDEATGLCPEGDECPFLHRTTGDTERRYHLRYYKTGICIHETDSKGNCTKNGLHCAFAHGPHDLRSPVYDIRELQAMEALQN
# B1: chr2:47387610:47387611:-_ENSG00000143933_ENST00000272298|hu_mus|FALSE|FALSE (ssRNA)
# RNA: GGGAGUUCUACAGUCCGACGAUCUCCACGCAGAGUUACAGCUCCACACUUCAACAACAACAUGCUGACAGUUCCUAAAAGCUACUUUAAAAAAGGCAUAACCCAGAUGUUCCCUCAUUGGACCAACUCCAUCUAAGUUUAGAUCAACAGAGGAUUGAGCAUCA
# B2: chr8:104447970:104447971:+_ENSG00000164934_ENST00000297579|hu_hu|hu_hu_hu_mus_False|88_98 (ssRNA)
# RNA: GGGAGUUCUACAGUCCGACGAUCAUACACUUCCCUGCUUCGACUUUUGUCUACAGGAAAGAUUCUAAUAGACUUAUCAAAGCUGGCAGACACAAAUUCCUUCCCAGUGGGAGAGUAGUCCACAUCAAGUACUGCAGACACGUGCAACAGAGGAUUGAGCAUCA
# B3: chr3:150289932:150289933:+_ENSG00000144895_ENST00000460851|hu_hu|hu_hu_hu_mus_False|28_58 (ssRNA)
# RNA: GGGAGUUCUACAGUCCGACGAUCCUUGUAGUUUUUAACAUCCCAUACUUCCAUUUGUCCUCGAAGAUUUCCAAAUCCAGCUAAUACUAAUAUAUGUCCAUGAGGGCUAUAGUAGGCUGCGUUGCGAGGACCAGUCCCAAAGUCCAACAGAGGAUUGAGCAUCA
# B4: chr13:51516861:51516862:+_ENSMUSG00000067586_ENSMUST00000087978|mus_mus|FALSE|FALSE (ssRNA)
# RNA: GGGAGUUCUACAGUCCGACGAUCCUUGGUGACAUAGAGAAGGGCAAGGCCAAUGAUGGAGCAGAACUUCUUGGCAGUGACCUAUAUACACCAGGAGUGACAUGAGGGGAAGUCUUUAGUUAGUCAGACCAGGGUUACCUAAGGCAACAGAGGAUUGAGCAUCA
# B5: chr19:5940991:5940992:-_ENSMUSG00000024833_ENSMUST00000025752|mus_hu|FALSE|FALSE (ssRNA)
# RNA: GGGAGUUCUACAGUCCGACGAUCGUUCACACAGACACAGCCGAGGACAUCCUUCACGAAGUACCUCAGCUCUGACGGGAUGAUGAGGACAUCUGGGGUGACAGGCAGCUGUGCGUAAACAUAGAACGACUCAUAGUCAAUGGCCAACAGAGGAUUGAGCAUCA
# B6: chr6:168291551:168291552:+_ENSG00000130396_ENST00000400822|hu_mus|motif|central (ssRNA)
# RNA: GGGAGUUCUACAGUCCGACGAUCAUGUUUCUUCAUUUUCUUUGGGAUGUAGUCCGGUGGUCUCCUCUUCAACUGAAAGACGGAAAUCCCUUUGUCACUUGGCCAUUCCCUGAAGAUUUGUAAAGGACAUUCAUCAUCGUCAAGCAACAGAGGAUUGAGCAUCA
# B7: chr16:50257146:50257147:+_ENSG00000121274_ENST00000436909|hu_mus|FALSE|FALSE (ssRNA)
# RNA: GGGAGUUCUACAGUCCGACGAUCUAUCCGGAUGCCAGUCUUUAAGUAAUUGAAGUGCCGUCCAUAUAAUUCAAAAAACUCUAUUAAGAGAACACCAUAGUUUGUAUUGGGGAUGCAAGCAUCUUCCCUGGGAUGUAACUGAAGCAACAGAGGAUUGAGCAUCA
# B8: chr1:39494447:39494448:+_ENSG00000168653_ENST00000372967|hu_mus|hu_hu_hu_mus_False|18_18 (ssRNA)
# RNA: GGGAGUUCUACAGUCCGACGAUCGCACCGAGCGGCGUUCUUAUAGGGCUGUUCUGCGCUUAGGAACAUAAAGUGCCGGUCCAGGCUGAUGCCCAGCUUUUUCUGUAUGUCAAGGAAAGGCAUGGCCCUGCAGUGCCCUUGUCACAACAGAGGAUUGAGCAUCA
# B9: chrX:140365796:140365797:-_ENSMUSG00000031285_ENSMUST00000033642|mus_mus|mus_mus_mus_hu_False|8_58 (ssRNA)
# RNA: GGGAGUUCUACAGUCCGACGAUCCUUCUCAUUACUCAGUGCCUGCAAGGUUCUGGUUCGGUAGAAGCUACAGUGGGCACUAUGAGUGGGGCUAGGCAACCCAUUCAUCCGGGAGCCUCGCAUGUUCCUAGAUGCUUUAUCUCUCAACAGAGGAUUGAGCAUCA
# B10: chr3:10015032:10015033:+_ENSMUSG00000027533_ENSMUST00000029046|mus_mus|mus_mus_mus_hu_True|1_38 (ssRNA)
# RNA: GGGAGUUCUACAGUCCGACGAUCGUUUUUACCAUCACAAGUGAUGAUACAAUCUGGCUUGGCCAUUGCGCCCAUUUUUCGCAAAGCUAUUCCCACUCCUAGCUCUUUCAUGUAUUCAUCAAAGCCUUUGCUGUCCAUCAGGCGCAACAGAGGAUUGAGCAUCA
# B11: chr4:6320793:6320794:+_ENSMUSG00000028249_ENSMUST00000103008|mus_mus|FALSE|FALSE (ssRNA)
# RNA: GGGAGUUCUACAGUCCGACGAUCAGUAGGCAUGAUUGUGAUGGUAACCACAGUCCCAGCUGUUGACAGUAUAUCUGCAAUCUGAGCAUCCUUCAAGCCAAUGACGUUCUGUCCGUUGAUCUCACAGAUGUGGUGAUCAGUGAGCAACAGAGGAUUGAGCAUCA
# B12: chr2:202488911:202488912:-_ENSG00000155755_ENST00000286196|hu_hu|FALSE|FALSE (ssRNA)
# RNA: GGGAGUUCUACAGUCCGACGAUCUUUUAACAUUUUUCAUAAUAUUGAGAGAUGUUUCAGUAUUAUAUAAUCAAAAAAUCUAUUACAAAUACACAUGUAUACAUCUUAUAAAAAUACAUUUAAAAACAAAAAUGGGACAAAUACCAACAGAGGAUUGAGCAUCA
# B13: chr2:174291214:174291215:-_ENSMUSG00000016257_ENSMUST00000016401|mus_hu|motif|central (ssRNA)
# RNA: GGGAGUUCUACAGUCCGACGAUCUUGAUCAAGUCACAUAGCCUUACACCAACUUAUCAAAAAAAAAAAAAAAAAAACGGCCCAAAAUAUAGUUGUAUUUUUAAAAUAACAAAUAAAUAUAUAGUCAGUUUGGAGAGACCUGGACAACAGAGGAUUGAGCAUCA
# B14: chr22:42024162:42024163:+_ENSG00000196419_ENST00000405878|hu_hu|FALSE|FALSE (ssRNA)
# RNA: GGGAGUUCUACAGUCCGACGAUCCUCAUCUUCACUCUGAGAUUCAAACAUAGCCUUGGAGGCAUCAACCAAAAAAAUCAAACUAUCUCUUCCUGAAUAUUUAUAGUCUCCACUUGCUUCAAGGUUCUCUUCUUGUUCUUCCUCCAACAGAGGAUUGAGCAUCA
# B15: chr2:174291214:174291215:-_ENSMUSG00000016257_ENSMUST00000016401|mus_hu|FALSE|FALSE (ssRNA)
# RNA: B13 RNA with G78U, G79A
# B16: chr7:135612270:135612271:-_ENSG00000105887_ENST00000393085|hu_mus|hu_hu_hu_mus_False|8_18 (ssRNA)
# RNA: GGGAGUUCUACAGUCCGACGAUCGUUUUUUUCUGAGAUGUUAAAUAGUACUUCAGUGGAAAACAAAACUUAACCUUUUAUUAAUGCGUGUUGUACCAAAAGCAGACAUUUUAGCUUGCUUCCUUUACUCAAAAUAUCAUUAAGCAACAGAGGAUUGAGCAUCA
# B17: chr3:142455598:142455599:-_ENSMUSG00000004591_ENSMUST00000043812|mus_mus|FALSE|FALSE (ssRNA)
# RNA: GGGAGUUCUACAGUCCGACGAUCGUAGAGCAUUUGAUCAAAUUAUUUGUGAGACUUUUGAGGUACAGCUUUAGUGUUAUAAUAACUUUUUAUAAAAUAUAGACUGUUUUAUCAAAAAUAUUUAUACAUUCUGUUACAAUAUAUCAACAGAGGAUUGAGCAUCA
# B18: chr20:57609950:57609951:-_ENSG00000101166_ENST00000355937|hu_hu|FALSE|FALSE (ssRNA)
# RNA: GGGAGUUCUACAGUCCGACGAUCUGUUUUGAUCAAGUCACAUAGCCUUACACCAACUUAUCAAAAAAAAAAAAAAAAAAACUACCCAAAAUAUAGUUGUAUUUUUAAAAUAACAAAUAAAUAUAUAGUCAGUUUGGAGAGACCCAACAGAGGAUUGAGCAUCA
# B19: 60597838_60597958_3500_3pUTR_ENSMUSG00000049323_ENSMUST00000056907|mouse|control|control (ssRNA)
# RNA: GGGAGUUCUACAGUCCGACGAUCUUUUUGGGAGCUACUUCCUUAAUGAACCAGGAGCAGCUGCUACUGUCCUUCUGGAGGGCCAUGUGCCACCUCUGCUCAGCCCACAUCACACACUGCCCAGGGCUAUGUUGCAACUAUAACCAACAGAGGAUUGAGCAUCA
# B20: chr17:45757878:45757879:+_ENSG00000108424_ENST00000290158|hu_hu|FALSE|FALSE (ssRNA)
# RNA: GGGAGUUCUACAGUCCGACGAUCUGGCCUAGCUUCUACUAAUUUCAGUACAUCCUUCCCAAAUGCUGUACAUAAGUCCCCUAUUAGUCCAGCAGCACAAGCUACUACUCCAUCUGUGUGAUCCUCAUCUCCAGCAAUGUGGUCCAACAGAGGAUUGAGCAUCA
# B21: chr19:16452684:16452685:+_ENSMUSG00000024639_ENSMUST00000025541|perfect_dup|FALSE|FALSE (ssRNA)
# RNA: GGGAGUUCUACAGUCCGACGAUCGUUUAAGAACAGAAUCACAGAGGAGUUCUGGAACCAGGGGUAGGUGAUAAUUGUUCUAAAGAGUGCUUUGCUCUCCUCCAUGCGGUUCUCAUUGUCUGACUCCACAAGAACUUGAUCAUACAACAGAGGAUUGAGCAUCA
# B22: chr5:128448638:128448639:+_ENSG00000066583_ENST00000173527|hu_mus|hu_hu_hu_mus_False|98_98 (ssRNA)
# RNA: GGGAGUUCUACAGUCCGACGAUCGGCACUCGCCUUAAUUAGAUUCUGAAUUUCCUUGAACUUCGGGUGGUCUUUGUCAGCCACCAGCUGUAGGAGGACAGCCUCACUAGUGGUCACGAUGAUCCCAGUGCGGGCAAGACGCUCCAACAGAGGAUUGAGCAUCA
# Biological target: T1, UNK ZnF1-3
# Assay: nsRBNS (natural sequence RNA bind-n-seq); RBNS binding buffer (assumed for nsRBNS): 25 mM Tris pH 7.5, 150 mM KCl, 3 mM MgCl2, 0.01% Triton X-100, 500 ug/ml BSA, 20 U/ml SUPERase-In, 4 C; UNK is unkempt and MSI1 is Musashi-1; names of the RNAs are library labels; protein concentration not given here; high values mean tight binding
row,Binder,binding signal [enrichment R]
1,B1,1.21
2,B2,0.947
3,B3,1.1
4,B4,1.32
5,B5,1.51
6,B6,0.653
7,B7,1.63
8,B8,0.805
9,B9,0.475
10,B10,0.702
11,B11,0.725
12,B12,1.78
13,B13,8.06
14,B14,1.1
15,B15,7.95
16,B16,0.545
17,B17,0.537
18,B18,5.71
19,B19,0.845
20,B20,1.02
21,B21,0.726
22,B22,0.728
